Test results as given in PubChem BioAssay (NCATS).
Inconclusive results are not listed. The source made the active and inactive calls. The call rests on the fitted dose curve; in most records, active means well fitted curve in the direction sought with a large enough effect; inconclusive means small, poorly fitted or top-dose-only effect, or another doubt; inactive means no such curve, though single readings can be large; an effect the other way counts as inactive or inconclusive.

What was measured:
[1] = target: N-terminal Xaa-Pro-Lys N-methyltransferase 1 (Homo sapiens) (UniProt Q9BV86); assay: qHTS Assay for Inhibitors of N-terminal methyltransferase 1 (NTMT1): LOPAC validation of the NTMT1 SAHH-coupled ThioGlo3 Assay (AID 1347143);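 further: SAH from peptide methylation measured as thiol fluorescence via SAHH coupling and ThioGlo3; nearly all actives have a fitted effect of over 70% in size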; further: potency means the concentration at half of the fitted maximal effect
Chain of N-terminal Xaa-Pro-Lys N-methyltransferase 1 (Homo sapiens) (Q9BV86 whole entry, looked up): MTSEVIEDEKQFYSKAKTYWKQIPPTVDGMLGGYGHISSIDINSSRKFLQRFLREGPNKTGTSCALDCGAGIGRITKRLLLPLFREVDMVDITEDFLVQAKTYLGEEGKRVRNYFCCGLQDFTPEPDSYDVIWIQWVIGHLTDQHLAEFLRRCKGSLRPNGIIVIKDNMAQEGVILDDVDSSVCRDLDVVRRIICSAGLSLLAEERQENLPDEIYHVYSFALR
Method in brief: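 Steps: dispense 125nM NTMT1; pin-transfer test compounds at several concentrations, with 1uM RCC1-6 peptide as control; incubate 1 min; start with reagent holding 100uM SAM, 10uM SAHH, 15uM ThioGlo3; read at 0 and 30 min.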

[2] = tested on: Zika virus NS2B-NS3 protease (unlinked); assay: Optimization of GU AMC qHTS for Zika virus inhibitors: Unlinked NS2B-NS3 protease assay (AID 1347151); further: nearly all actives have a fitted effect of over 80% in size; further: potency means the concentration at half of the fitted maximal effect
Method in brief: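 Unlinked protease (25 nM final); buffer 10 mM Tris-HCl pH 8.0 + 0.01% Tween 20; AMC substrate; 15 min RT, dark; Δfluorescence normalized to no-inhibitor/no-enzyme controls; 4-parameter Hill fit.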

[3] = qHTS of pediatric cancer cell lines to identify multiple opportunities for drug repurposing: Primary screen for Rh41 cells (AID 1347108); further: potency means the concentration at half of the fitted maximal effect; nearly all actives have a fitted effect of over 70% in size
Method in brief: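 Following a 5-hour attachment period, cells at 500-1,000/well received compounds and were cultured for 48 hours. CellTiter-Glo was added and luminescence read to estimate viable, metabolically active cells.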

[4] = qHTS of pediatric cancer cell lines to identify multiple opportunities for drug repurposing: Confirmatory screen for A673 cells (AID 1347110); further: potency means the concentration at half of the fitted maximal effect; nearly all actives have a fitted effect of over 65% in size
Method in brief: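 qHTS titration format: primary MIPE 0.78 nM-46 µM (11 pts), NPC 0.59 nM-46 µM; confirmation 11 pts. 48 h, CTG luminescence.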

[5] = qHTS of pediatric cancer cell lines to identify multiple opportunities for drug repurposing: Confirmatory screen for SK-N-MC cells (AID 1347111);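 further: potency means the concentration at half of the fitted maximal effect; cells exposed to compound for 48 h before the readout; nearly all actives have a fitted effect of over 70% in size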
Method in brief: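 SK-N-MC cells at 500-1,000 cells/well in growth media were pre-incubated 5 h, then exposed to compounds at 11-point dilutions for 48 h at 37 degrees C, 5% CO2. Viability was read as CellTiter-Glo luminescence.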

[6] = qHTS of pediatric cancer cell lines to identify multiple opportunities for drug repurposing: Confirmatory screen for BT-12 cells (AID 1347112); further: potency means the concentration at half of the fitted maximal effect; nearly all actives have a fitted effect of over 55% in size
Method in brief: (§1)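 Viability after 48 h compound treatment at 37C, 500-1,000 cells/well, read as ATP luminescence with CellTiter-Glo. Primary screens used 11-point (MIPE, 0.78 nM-46 µM) or 8-point (NPC, 0.59 nM-46 µM) final concentrations; follow-up screens used 11-point dilutions.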

[7] = qHTS of pediatric cancer cell lines to identify multiple opportunities for drug repurposing: Confirmatory screen for LAN-5 cells (AID 1347113); further: nearly all actives have a fitted effect of over 65% in size; further: potency means the concentration at half of the fitted maximal effect
Method in brief: as §1

[8] = qHTS of pediatric cancer cell lines to identify multiple opportunities for drug repurposing: Confirmatory screen for DAOY cells (AID 1347114); further: nearly all actives have a fitted effect of over 65% in size
Method in brief: (§2)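 Viability measured as metabolically active cells via CellTiter-Glo luminescence following 48 hours of compound exposure, 11-point dilutions in confirmatory testing. 500-1,000 cells/well plated 5 hours before dosing; controls were DMSO and 2.3 µM bortezomib.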

[9] = qHTS of pediatric cancer cell lines to identify multiple opportunities for drug repurposing: Confirmatory screen for SJ-GBM2 cells (AID 1347116); further: nearly all actives have a fitted effect of over 60% in size
Method in brief: as §2

[10] = qHTS of pediatric cancer cell lines to identify multiple opportunities for drug repurposing: Confirmatory screen for BT-37 cells (AID 1347117); further: potency means the concentration at half of the fitted maximal effect; nearly all actives have a fitted effect of over 55% in size
Method in brief: as §1

[11] = qHTS of pediatric cancer cell lines to identify multiple opportunities for drug repurposing: Confirmatory screen for TC32 cells (AID 1347118); further: potency means the concentration at half of the fitted maximal effect; nearly all actives have a fitted effect of over 65% in size
Method in brief: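 TC32 cells, 500-1,000/well in growth medium, compound-treated 48 h at 37 °C; viability from CellTiter-Glo luminescence. Primary screen: MIPE 11-point (0.78 nM–46 µM final), NPC 8-point (0.59 nM–46 µM final); confirmatory at 11-point dilutions.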

[12] = qHTS of pediatric cancer cell lines to identify multiple opportunities for drug repurposing: Confirmatory screen for Rh41 cells (AID 1347123);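 further: potency means the concentration at half of the fitted maximal effect; 48 h compound exposure; nearly all actives have a fitted effect of over 60% in size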
Method in brief: as §1

[13] = qHTS of pediatric cancer cell lines to identify multiple opportunities for drug repurposing: Confirmatory screen for Rh18 cells (AID 1347125); further: nearly all actives have a fitted effect of over 55% in size; further: potency means the concentration at half of the fitted maximal effect
Method in brief: as §1

[14] = qHTS of pediatric cancer cell lines to identify multiple opportunities for drug repurposing: Confirmatory screen for Rh30 cells (AID 1347126); further: nearly all actives have a fitted effect of over 55% in size; further: potency means the concentration at half of the fitted maximal effect
Method in brief: as §1

[15] = qHTS of pediatric cancer cell lines to identify multiple opportunities for drug repurposing: Confirmatory screen for OHS-50 cells (AID 1347128)
Method in brief: as §1

[16] = qHTS of pediatric cancer cell lines to identify multiple opportunities for drug repurposing: Confirmatory screen for NB-EBc1 cells (AID 1347115); further: nearly all actives have a fitted effect of over 45% in size
Method in brief: as §1

[17] = qHTS of pediatric cancer cell lines to identify multiple opportunities for drug repurposing: Confirmatory screen for MG 63 (6-TG R) cells (AID 1347119); further: nearly all actives have a fitted effect of over 55% in size
Method in brief: as §1

[18] = qHTS of pediatric cancer cell lines to identify multiple opportunities for drug repurposing: Confirmatory screen for RD cells (AID 1347124)
Method in brief: as §1

Measured: Potency

CC(C)C[C@H]1C(=O)N2CCC[C@H]2[C@]2(O)O[C@](NC(=O)[C@@H]3C=C4c5cccc6[nH]c(Br)c(c56)C[C@H]4N(C)C3)(C(C)C)C(=O)N12
active: [1] 56.2 µM | [2] 11.9 µM

CN(C)C(=S)SC(=S)N(C)C
inactive: [8] | [9] | [15]
active: [3] 0.944 µM | [4] 2.61 µM | [5] 2.93 µM | [6] 4.65 µM | [7] 3.69 µM | [10] 3.69 µM | [11] 3.69 µM | [12] 1.31 µM | [13] 5.22 µM | [14] 4.14 µM

CNCCC(Oc1ccccc1C)c1ccccc1 (configuration not stated)
inactive: [1] | [2]

O=C1CCC(c2ccc(-n3ccnc3)cc2)=NN1
inactive: [1] | [2]

CC(=O)O[C@]1(C(C)=O)CC[C@H]2[C@@H]3C[C@H](C)C4=CC(=O)CC[C@]4(C)[C@H]3CC[C@@]21C
inactive: [7] | [16] | [17] | [18] | [13] | [14]
active: [4] 1.31 µM | [5] 23.3 µM
